The source of these data is PubChem BioAssay (EPA / NIEHS).

Where “and” joins values, the source holds several entries; their conditions need not be identical. Equal values may be shown once. Calls of active or inactive are those of the source. The calls were made as follows: active = hit-call score of the fitted dose curve at least 0.9, where 1 is the maximum; inactive = score below 0.9.

Read-out in the test: urokinase plasminogen activator (uPA), PLAU (gene 5328)
The test can be described thus: BSK_KF3CT_uPA: BioMAP Diversity Plus: KF3CT Assay for urokinase plasminogen activator (uPA) Biomarker Activity (AID 2283075). The following applies: primary human keratinocytes with fibroblasts; actives raise or lower the signal. The method, then:
BSK_KF3CT is a cell-based, multiplexed-readout assay that uses keratinocytes and foreskin fibroblasts, a human skin primary cell co-culture, with measurements taken at 24 hours after chemical dosing in a 96-well plate.BSK_KF3CTA is an assay component measured in the BSK_KF3CT assay. It measures uPA antibody related to regulation of gene expression using ELISA technology.Data from the assay component BSK_KF3CTA was analyzed into 1 assay endpoint. This assay endpoint, BSK_KF3CTA, was analyzed with bidirectional fitting relative to DMSO as the negative control and baseline of activity. Using a type of binding reporter, gain or loss-of-signal activity can be used to understand changes in the signaling as they relate to the gene PLAU. Furthermore, this assay endpoint can be referred to as a primary readout, because this assay has produced multiple assay endpoints where this one serves a signaling function. To generalize the intended target to other relatable targets, this assay endpoint is annotated to the protease intended target family, where the subfamily is serine protease.
The levels of cell surface (or secreted, indicated by the prefix "s") biomarker endpoints were measured by ELISA. Overt cytotoxicity to cells in confluent adherent cultures (all systems other than the BT system) was assessed by measuring total protein levels using sulforhodamine B (SRB) staining in parallel cultures at the time of biomarker measurements, indicated as SRB endpoints. For proliferation assays for adherent cell types, individual cell types are cultured at sub-confluence and relative cell numbers quantified by SRB staining at time points optimized for each system (48 h: 3C and CASM3C systems; 72 h: BT and HDF3CGF systems; 96 h: SAg system). SRB was performed by staining cells with 0.1% SRB after fixation with 10% TCA and reading wells at 560 nm.Viability and proliferation of PBMC (T cells) was quantified by Alamar Blue reduction for the SAg and BT systems. For PBMC viability (referred to as PBMC Cytotoxicity within the assay endpoint names), cells were plated (75,000/well in a 96-well plate) and then chemical samples added for 1 h before addition of activators, SEB and TSST-1 (20 ng/mL final concentration each). Cells were incubated for 90 h. Then, Alamar Blue (20 uL/well) (Invitrogen, Cat DAL1100) was added for 6 h, and the plates were read with a fluorescence microplate reader at 546/580 nm (excitation/emission). For PBMC proliferation, cells were plated and activated as above but incubated for only 16 h prior to addition of Alamar Blue. Plates were read after 6 h.
As for `O=C(Nc1ccccc1SSc1ccccc1NC(=O)c1ccccc1)c1ccccc1`, the result was inactive. Turning to `S=C(NC1CCCCC1)NC1CCCCC1`, the outcome was inactive.

Regarding `C=C[Si](OC(C)=O)(OC(C)=O)OC(C)=O`, the result was inactive. For `C=CC=CC=CCCCCC`, the outcome was inactive.

With `O=C(c1ccc(O)cc1)c1ccc(O)cc1O`, the outcome was inactive. Still for that read-out and setting: the result for `O=C1CCCN1CCO` reads “inactive”. For orientation: AC50 means the concentration giving half of the maximal activity seen. Regarding `C=CC(=O)OCC(Br)CBr` (stereo unspecified), the half-maximal activity concentration (AC50) is 34.1 µM (active). Consider `CCCCC(CC)COC(=O)c1ccccc1O` (stereo unspecified), for which the result was inactive. For the compound `CO[Si](OC)(OC)c1ccccc1`, the outcome was inactive. Same read-out and setting: the result for `C=CCOCC(O)CCl` (stereo unspecified) reads “inactive”. With `CN1C(=O)N(C)C(O)C1O` (stereo unspecified), the outcome was inactive. Still for that read-out and setting: the same measure for `CC1OC1C1CCC2(C)OC2C1` (stereo unspecified): “inactive”. As for `CC(C)C(=O)C(C)C`, the outcome was inactive. As to `Nc1ccc(N)c(Cl)c1`, the outcome was inactive.

As to `CCCCNc1ccc(NCCCC)c2c1C(=O)c1ccccc1C2=O`, the outcome was inactive. With `CC(C)(c1cc(Br)c(OCCO)c(Br)c1)c1cc(Br)c(OCCO)c(Br)c1`, the AC50 is 16.2 µM (active).

In the case of `CCCCCCCCCCCCCCCC[N+](C)(C)CC`, the AC50 was 7.22 µM (active). For the compound `N#[N+]c1ccc2c(S(=O)(=O)[O-])cccc2c1O`, the outcome was inactive. Same read-out and setting: the same measure for `COCc1c(C(C)C)nc(C(C)C)c(/C=C/[C@@H](O)C[C@@H](O)CC(=O)O)c1-c1ccc(F)cc1`: “inactive”. Same read-out and setting: the same measure for `O=c1c2ccccc2oc2ccccc12`: “inactive”. As to `CCO[Si](CCCN=C=O)(OCC)OCC`, the outcome was inactive. As to `COc1ccc2nc(N)sc2c1`, the result was inactive.

Take `O=Nc1ccc(O)cc1`: the outcome was inactive. The same measure, in the same setting: the result for `CCO[Si](C)(OCC)OCC` reads “inactive”; that for `CCOc1nc(F)cc2nc(S(=O)(=O)Nc3c(Cl)cccc3C(=O)OC)nn12`, “inactive”. As to `O=C(Cl)c1cc(C(=O)Cl)cc(C(=O)Cl)c1`, the AC50 was 30.9 µM (active). Take `c1ccc2c(c1)ccc1ncccc12`: the result was inactive. For `CCCCCCCCc1ccc(Nc2ccc(CCCCCCCC)cc2)cc1`, the outcome was inactive. For the compound `CCCCC/C=C\C/C=C\CCCCCCCC(=O)OC`, the AC50 is 30.8 µM (active). `C/C=C\C/C=C/CCCCCCCCOC(C)=O`: the result was inactive. Take `c1ccc(-c2ccccn2)nc1`: the outcome was inactive. For `CCOC(=O)c1ccccc1C(=C1C=C(Br)C(=O)C(Br)=C1)c1cc(Br)c(O)c(Br)c1`, the AC50 is 3.6 µM (active) and 3.63 µM (active). For `C#CC1(O)CC[C@H]2[C@@H]3CCC4=CCCC[C@@H]4[C@H]3CC[C@@]21C` (stereo partly specified), the AC50 was 35.1 µM (active). Turning to `CCCCC(CC)COCC1CO1` (stereo unspecified), the result was inactive. Turning to `C=CCOc1c(Br)cc(Br)cc1Br`, the AC50 was 28.6 µM (active). On to `c1ccc2c(c1)ccc1cc3c(ccc4ccccc43)cc12`, for which the result was inactive.
